Results taken from PubChem BioAssay AID1159580 (chemical genetic matrix, 2015).
Hit rate of the full screen: of about 5,500 compounds, about 2,000 (36%) were called active. Inconclusive results (about 18%) are left out. Rule as the data show it: active = normalized growth mostly below about 0.91 (no sharp cut-off); inconclusive = no clear call, values can overlap the other calls; inactive = mostly above about 0.92. The list shows a part of the results.

Assay: chemical genetic growth profiling, strain panel (AID 1159580);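 also: tested at 20 µM; growth read once vehicle control cultures reached saturation at 30 °C; 1 = growth at the plate median or of vehicle wells; lower values mean less growth of the strain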
Settings: growth OD

Measured: normalized growth

CC12CCC3C(CC3(C)C)C(C)(CCC1=O)O2 (configuration not stated)
inactive: S. cerevisiae deletion strains, locus YJR043C, strain POL32, stronger effect = lower value 1.01 | S. cerevisiae deletion strains, locus YJR066W, strain TOR1, stronger effect = lower value 0.988 | S. cerevisiae deletion strains, locus YKL009W, strain mrt4, stronger effect = lower value 1.03 | S. cerevisiae deletion strains, locus YKL068W, stronger effect = lower value 1.01 | S. cerevisiae deletion strains, locus YKL085W, strain MDH1 (second series), stronger effect = lower value 1.01 | S. cerevisiae deletion strains, locus YKL085W, strain MDH1, stronger effect = lower value 1.01 | S. cerevisiae deletion strains, locus YKL160W, strain elf1, stronger effect = lower value 1.03 | S. cerevisiae deletion strains, locus YKL190W, strain CNB1, stronger effect = lower value 1.01 | S. cerevisiae deletion strains, locus YKR001C, strain vps1, stronger effect = lower value 1.03 | S. cerevisiae deletion strains, locus YKR026C, strain gcn3, stronger effect = lower value 0.994 | S. cerevisiae deletion strains, locus YKR091W, strain srl3, stronger effect = lower value 0.992 | S. cerevisiae deletion strains, locus YLL001W, strain dnm1, stronger effect = lower value 1.01 | S. cerevisiae deletion strains, locus YLL026W, stronger effect = lower value 0.997 | S. cerevisiae deletion strains, locus YLL041C, strain sdh2, stronger effect = lower value 0.992 | S. cerevisiae deletion strains, locus YLR027C, strain aat2, stronger effect = lower value 1.01 | S. cerevisiae deletion strains, locus YLR039C, strain RIC1, stronger effect = lower value 1.08 | S. cerevisiae deletion strains, locus YLR058C, strain SHM2, stronger effect = lower value 1.02 | S. cerevisiae deletion strains, locus YLR102C, strain apc9, stronger effect = lower value 1.01 | S. cerevisiae deletion strains, locus YLR113W, strain HOG1, stronger effect = lower value 1.04 | S. cerevisiae deletion strains, locus YLR221C, strain rsa3, stronger effect = lower value 1 | S. cerevisiae deletion strains, locus YLR258W, strain gsy2, stronger effect = lower value 0.99 | S. cerevisiae deletion strains, locus YLR262C, strain YPT6 (second series), stronger effect = lower value 0.992 | S. cerevisiae deletion strains, locus YLR268W, strain sec22, stronger effect = lower value 1.03 | S. cerevisiae deletion strains, locus YLR320W, strain mms22, stronger effect = lower value 0.992 | S. cerevisiae deletion strains, locus YLR330W, strain CHS5, stronger effect = lower value 1.02 | S. cerevisiae deletion strains, locus YLR342W, strain FKS1, stronger effect = lower value 0.992 | S. cerevisiae deletion strains, locus YLR357W, strain rsc2, stronger effect = lower value 1.01 | S. cerevisiae deletion strains, locus YLR370C, strain arc18, stronger effect = lower value 1.03 | S. cerevisiae deletion strains, locus YLR371W, strain rom2, stronger effect = lower value 0.982 | S. cerevisiae deletion strains, locus YLR384C, strain iki3, stronger effect = lower value 1 | S. cerevisiae deletion strains, locus YLR418C, strain cdc73, stronger effect = lower value 1.07 | S. cerevisiae deletion strains, locus YML016C, strain PPZ1, stronger effect = lower value 1.01 | S. cerevisiae deletion strains, locus YML032C, strain rad52, stronger effect = lower value 1.02 | S. cerevisiae deletion strains, locus YML120C, strain ndi1, stronger effect = lower value 1 | S. cerevisiae deletion strains, locus YML124C, strain tub3, stronger effect = lower value 1.02 | S. cerevisiae deletion strains, locus YMR058W, strain fet3, stronger effect = lower value 1.02 | S. cerevisiae deletion strains, locus YMR078C, strain ctf18, stronger effect = lower value 1.01 | S. cerevisiae deletion strains, locus YMR125W, strain sto1, stronger effect = lower value 1.02 | S. cerevisiae deletion strains, locus YMR129W, stronger effect = lower value 0.987 | S. cerevisiae deletion strains, locus YMR205C, strain PFK2, stronger effect = lower value 1.01 | S. cerevisiae deletion strains, locus YMR223W, strain ubp8, stronger effect = lower value 1.03 | S. cerevisiae deletion strains, locus YMR231W, strain pep5, stronger effect = lower value 1.01 | S. cerevisiae deletion strains, locus YMR307W, strain GAS1, stronger effect = lower value 1.02 | S. cerevisiae deletion strains, locus YNL067W, strain RPL9B, stronger effect = lower value 1.03 | S. cerevisiae deletion strains, locus YNL071W, strain lat1, stronger effect = lower value 0.999 | S. cerevisiae deletion strains, locus YNL183C, strain NPR1, stronger effect = lower value 0.999 | S. cerevisiae deletion strains, locus YNL209W, strain ssb2, stronger effect = lower value 0.996 | S. cerevisiae deletion strains, locus YNL233W, strain BNI4, stronger effect = lower value 1.04 | S. cerevisiae deletion strains, locus YNL248C, strain rpa49, stronger effect = lower value 1.04 | S. cerevisiae deletion strains, locus YNL250W, strain rad50, stronger effect = lower value 1.05 | S. cerevisiae deletion strains, locus YNL271C, strain bni1, stronger effect = lower value 1.02 | S. cerevisiae deletion strains, locus YNL298W, strain CLA4, stronger effect = lower value 1.02 | S. cerevisiae deletion strains, locus YNL307C, strain MCK1, stronger effect = lower value 1.03 | S. cerevisiae deletion strains, locus YNL322C, strain KRE1 (second series), stronger effect = lower value 0.985 | S. cerevisiae deletion strains, locus YNL322C, strain KRE1, stronger effect = lower value 1.01 | S. cerevisiae deletion strains, locus YNR049C, strain mso1, stronger effect = lower value 0.999 | S. cerevisiae deletion strains, locus YNR052C, strain pop2, stronger effect = lower value 1.04 | S. cerevisiae deletion strains, locus YOL006C, strain TOP1, stronger effect = lower value 1.08 | S. cerevisiae deletion strains, locus YOL012C, strain htz1 0.815 | S. cerevisiae deletion strains, locus YOL147C, strain pex11, stronger effect = lower value 0.996 | S. cerevisiae deletion strains, locus YOR001W, strain rrp6, stronger effect = lower value 0.95 | S. cerevisiae deletion strains, locus YOR061W, strain CKA2, stronger effect = lower value 1.01 | S. cerevisiae deletion strains, locus YOR069W, strain VPS5, stronger effect = lower value 1.02 | S. cerevisiae deletion strains, locus YOR070C, strain gyp1, stronger effect = lower value 1.03 | S. cerevisiae deletion strains, locus YOR080W, strain dia2, stronger effect = lower value 0.989 | S. cerevisiae deletion strains, locus YOR083W, strain WHI5, stronger effect = lower value 1.03 | S. cerevisiae deletion strains, locus YOR106W, strain vam3, stronger effect = lower value 0.998 | S. cerevisiae deletion strains, locus YOR136W, strain idh2, stronger effect = lower value 1.01 | S. cerevisiae deletion strains, locus YOR144C, strain elg1, stronger effect = lower value 1.02 | S. cerevisiae deletion strains, locus YOR184W, strain ser1, stronger effect = lower value 0.997 | S. cerevisiae deletion strains, locus YOR231W, strain MKK1, stronger effect = lower value 1.05 | S. cerevisiae deletion strains, locus YOR265W, strain rbl2, stronger effect = lower value 1.02 | S. cerevisiae deletion strains, locus YOR270C, strain vph1, stronger effect = lower value 1.1 | S. cerevisiae deletion strains, locus YOR290C, strain snf2, stronger effect = lower value 0.975 | S. cerevisiae deletion strains, locus YOR316C, strain cot1, stronger effect = lower value 1.02 | S. cerevisiae deletion strains, locus YPL051W, strain arl3, stronger effect = lower value 1 | S. cerevisiae deletion strains, locus YPL055C, strain LGE1, stronger effect = lower value 1.04 | S. cerevisiae deletion strains, locus YPL078C, strain atp4, stronger effect = lower value 1.02 | S. cerevisiae deletion strains, locus YPL106C, strain sse1, stronger effect = lower value 1.01 | S. cerevisiae deletion strains, locus YPL240C, strain hsp82, stronger effect = lower value 0.994 | S. cerevisiae deletion strains, locus YPL256C, strain CLN2, stronger effect = lower value 1.06 | S. cerevisiae deletion strains, locus YPR119W, strain clb2, stronger effect = lower value 1.02 | S. cerevisiae deletion strains, locus YPR141C, strain kar3, stronger effect = lower value 1.01 | S. cerevisiae deletion strains, locus YPR163C, strain tif3, stronger effect = lower value 1.03 | S. cerevisiae deletion strains, locus YPR167C, strain met16, stronger effect = lower value 1.02 | S. cerevisiae deletion strains, strain wtn01, stronger effect = lower value 1.01 | S. cerevisiae strains, strain wild type, stronger effect = lower value 1.03
